The supplement of paper PMC10849652
About 7,900 targets were measured; listed, in parts, are those with a hit and a random draw of the rest. About 0.6% of all pairs of compound and target were hits.

Experiments:
Assay in all cases: log2 fold change, soluble protein after heating vs DMSO (PISA); higher = thermal stabilisation; K562 cells, 10 uM, 30 min; active = over 0.2 and 3.5 SD of the protein, either way, in both replicates (recomputed)
[1] = compound: Cc1ccc(NC(=O)c2ccc(CN3CC[C@H](N(C)C)C3)c(C(F)(F)F)c2)cc1Nc1nccc(-c2cncnc2)n1 [bafetinib]
Summary of the method: (§1)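 K562 cells at 2×10^6 cells/mL were treated for 30 min with 10 μM compound, and aliquots were heated for 3 min over 48°C-58°C before pooling. Extraction used PBS with 0.5% NP-40 at 4°C, and soluble protein was the supernatant after 21,000xg for 90 min, measured by TMTpro 16plex LC-MS/MS with channel sums equalised. Thermal stability values, relative to control samples and from duplicates, are log2 fold changes.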

[2] = compound: Cc1cccc(CC(=O)N2CCc3c2ccc(-c2cn(C)c4ncnc(N)c24)c3F)n1
Summary of the method: as §1

[3] = compound: Cc1cn(-c2cc(NC(=O)c3ccc(C)c(Nc4nccc(-c5cccnc5)n4)c3)cc(C(F)(F)F)c2)cn1 [nilotinib]
Summary of the method: as §1

[4] = compound: Cc1nc(Nc2n[nH]c3c2CN(C(=O)N[C@H](CN(C)C)c2ccccc2)C3(C)C)c2sccc2n1
Summary of the method: as §1

[5] = compound: Cc1nc(Nc2ncc(C(=O)Nc3c(C)cccc3Cl)s2)cc(N2CCN(CCO)CC2)n1 [dasatinib]
Summary of the method: as §1

[6] = compound: Cc1ncc(-c2ccnc(Nc3ccc(S(C)(=O)=O)cc3)n2)n1C(C)C
Summary of the method: as §1

[7] = compound: Cn1cc(-c2ccc3c(c2)CCN3C(=O)Cc2cccc(C(F)(F)F)c2)c2c(N)ncnc21
Summary of the method: as §1

[8] = compound: Cn1cc(-c2ccc3nnc(C(F)(F)c4ccc5ncccc5c4)n3n2)cn1
Summary of the method: as §1

[9] = compound: Cn1cncc1[C@@](N)(c1ccc(Cl)cc1)c1ccc2c(c1)c(-c1cccc(Cl)c1)cc(=O)n2C [tipifarnib]
Summary of the method: as §1

[10] = compound: FC(F)(F)c1ccc(/C=C/c2nc(COc3ccc(CCCCn4ccnn4)cc3)co2)cc1 [mubritinib]
Summary of the method: as §1

[11] = compound: NC(=O)Nc1cc(-c2cccc(F)c2)sc1C(=O)N[C@H]1CCCNC1
Summary of the method: as §1

[12] = compound: NC(=O)c1cnc(N[C@@H]2CCCC[C@@H]2N)nc1Nc1cccc(-n2nccn2)c1
Summary of the method: as §1

[13] = compound: NC1(c2ccc(-c3nc4ccn5c(=O)[nH]nc5c4cc3-c3ccccc3)cc2)CCC1
Summary of the method: as §1

[14] = compound: NCC(=O)Nc1ccc(-n2nc(C(F)(F)F)cc2-c2ccc3c(ccc4ccccc43)c2)cc1
Summary of the method: as §1

[15] = compound: Nc1ccccc1NC(=O)c1ccc(CNC(=O)OCc2cccnc2)cc1 [entinostat]
Summary of the method: as §1

[16] = compound: O=C(CCCCCCC(=O)Nc1ccccc1)NO [vorinostat]
Summary of the method: as §1

[17] = compound: O=C(CCCCCCNC(=O)c1cnc(N(c2ccccc2)c2ccccc2Cl)nc1)NO [citarinostat]
Summary of the method: as §1

[18] = compound: O=C(O)c1ccc2c(c1)nc(Nc1cccc(Cl)c1)c1ccncc12 [silmitasertib]
Summary of the method: as §1

[19] = compound: O=C1NC(=O)C(c2cnc3ccccn23)=C1c1cn2c3c(cc(F)cc13)CN(C(=O)N1CCCCC1)CC2
Summary of the method: as §1

[20] = compound: c1cc(OCCN2CCCCC2)cc(-c2n[nH]c3ccc(-c4nnc[nH]4)cc23)c1
Summary of the method: as §1

Measured: log2 fold change

VWA8 (UniProt A3KMH1)
Sequence of UniProt A3KMH1 (A3KMH1 whole entry, looked up): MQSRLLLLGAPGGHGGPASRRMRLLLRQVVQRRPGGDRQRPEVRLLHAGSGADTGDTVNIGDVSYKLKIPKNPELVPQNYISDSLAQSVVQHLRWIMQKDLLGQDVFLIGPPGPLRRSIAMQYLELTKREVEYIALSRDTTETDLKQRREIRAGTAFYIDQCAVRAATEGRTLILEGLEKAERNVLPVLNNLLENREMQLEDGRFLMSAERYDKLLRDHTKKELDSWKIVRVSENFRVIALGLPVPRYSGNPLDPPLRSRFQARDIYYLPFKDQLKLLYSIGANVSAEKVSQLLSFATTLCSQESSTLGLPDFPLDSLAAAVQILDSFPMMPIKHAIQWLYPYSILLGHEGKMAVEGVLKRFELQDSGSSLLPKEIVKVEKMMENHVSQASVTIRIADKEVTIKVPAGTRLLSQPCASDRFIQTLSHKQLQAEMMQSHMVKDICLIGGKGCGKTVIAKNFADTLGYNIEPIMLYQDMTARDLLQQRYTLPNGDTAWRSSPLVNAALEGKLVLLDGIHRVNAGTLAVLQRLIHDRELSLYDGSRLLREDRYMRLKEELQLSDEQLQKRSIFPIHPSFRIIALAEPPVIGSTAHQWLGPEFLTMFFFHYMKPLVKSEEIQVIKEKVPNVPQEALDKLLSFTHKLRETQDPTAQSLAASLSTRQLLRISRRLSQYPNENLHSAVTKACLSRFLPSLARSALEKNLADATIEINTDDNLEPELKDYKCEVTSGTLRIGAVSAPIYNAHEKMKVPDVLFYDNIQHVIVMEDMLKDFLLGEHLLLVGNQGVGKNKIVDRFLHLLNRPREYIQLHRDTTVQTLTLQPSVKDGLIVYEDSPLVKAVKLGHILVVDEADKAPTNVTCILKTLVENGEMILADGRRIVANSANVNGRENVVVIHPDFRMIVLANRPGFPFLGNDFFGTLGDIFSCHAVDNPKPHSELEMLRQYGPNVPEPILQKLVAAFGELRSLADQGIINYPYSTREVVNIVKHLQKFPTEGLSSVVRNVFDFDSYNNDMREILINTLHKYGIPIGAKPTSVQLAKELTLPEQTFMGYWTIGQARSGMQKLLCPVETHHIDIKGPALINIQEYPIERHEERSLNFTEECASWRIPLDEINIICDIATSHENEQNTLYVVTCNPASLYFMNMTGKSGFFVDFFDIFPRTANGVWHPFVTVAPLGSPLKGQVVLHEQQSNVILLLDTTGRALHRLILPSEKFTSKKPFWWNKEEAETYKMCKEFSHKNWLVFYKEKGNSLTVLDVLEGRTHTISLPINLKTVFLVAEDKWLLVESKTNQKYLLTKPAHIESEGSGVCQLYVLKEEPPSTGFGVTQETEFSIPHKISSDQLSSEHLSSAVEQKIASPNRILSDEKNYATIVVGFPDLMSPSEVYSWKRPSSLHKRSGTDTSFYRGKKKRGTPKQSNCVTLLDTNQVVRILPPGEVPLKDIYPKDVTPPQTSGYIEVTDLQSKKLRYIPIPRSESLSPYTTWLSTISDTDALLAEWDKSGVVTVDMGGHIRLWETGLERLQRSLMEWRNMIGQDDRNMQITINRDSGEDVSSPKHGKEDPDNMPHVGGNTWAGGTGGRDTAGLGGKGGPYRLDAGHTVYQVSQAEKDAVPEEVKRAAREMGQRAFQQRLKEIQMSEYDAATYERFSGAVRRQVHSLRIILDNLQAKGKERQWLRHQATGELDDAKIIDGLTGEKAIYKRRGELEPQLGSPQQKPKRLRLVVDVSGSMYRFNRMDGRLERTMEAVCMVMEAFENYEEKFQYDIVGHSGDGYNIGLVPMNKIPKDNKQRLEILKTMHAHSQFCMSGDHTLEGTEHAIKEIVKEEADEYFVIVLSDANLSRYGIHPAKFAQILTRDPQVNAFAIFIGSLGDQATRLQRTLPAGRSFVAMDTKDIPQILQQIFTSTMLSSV
inactive: [1] -0.113 | [2] -0.001 | [3] -0.099 | [4] -0.018 | [5] -0.158 | [6] -0.016 | [7] -0.057 | [8] 0.067 | [9] 0.036 | [11] -0.017 | [12] -0.024 | [13] -0.135 | [14] -0.016 | [15] 0.008 | [16] 0.096 | [17] 0.048 | [18] -0.046 | [19] -0.071 | [20] -0.039
active: [10] -0.255

USP3 (UniProt Q9Y6I4)
inactive: [1] 0.011 | [2] -0.009 | [3] -0.125 | [4] -0.198 | [5] -0.185 | [6] -0.026 | [7] 0.027 | [8] -0.023 | [9] -0.226 | [10] 0.045 | [11] 0.039 | [12] 0.016 | [13] -0.218 | [14] -0.115 | [15] -0.037 | [16] 0.092 | [17] 0.102 | [18] 0.019 | [19] -0.066 | [20] -0.014

VPS41 (UniProt P49754)
Sequence of UniProt P49754 (P49754 whole entry, looked up): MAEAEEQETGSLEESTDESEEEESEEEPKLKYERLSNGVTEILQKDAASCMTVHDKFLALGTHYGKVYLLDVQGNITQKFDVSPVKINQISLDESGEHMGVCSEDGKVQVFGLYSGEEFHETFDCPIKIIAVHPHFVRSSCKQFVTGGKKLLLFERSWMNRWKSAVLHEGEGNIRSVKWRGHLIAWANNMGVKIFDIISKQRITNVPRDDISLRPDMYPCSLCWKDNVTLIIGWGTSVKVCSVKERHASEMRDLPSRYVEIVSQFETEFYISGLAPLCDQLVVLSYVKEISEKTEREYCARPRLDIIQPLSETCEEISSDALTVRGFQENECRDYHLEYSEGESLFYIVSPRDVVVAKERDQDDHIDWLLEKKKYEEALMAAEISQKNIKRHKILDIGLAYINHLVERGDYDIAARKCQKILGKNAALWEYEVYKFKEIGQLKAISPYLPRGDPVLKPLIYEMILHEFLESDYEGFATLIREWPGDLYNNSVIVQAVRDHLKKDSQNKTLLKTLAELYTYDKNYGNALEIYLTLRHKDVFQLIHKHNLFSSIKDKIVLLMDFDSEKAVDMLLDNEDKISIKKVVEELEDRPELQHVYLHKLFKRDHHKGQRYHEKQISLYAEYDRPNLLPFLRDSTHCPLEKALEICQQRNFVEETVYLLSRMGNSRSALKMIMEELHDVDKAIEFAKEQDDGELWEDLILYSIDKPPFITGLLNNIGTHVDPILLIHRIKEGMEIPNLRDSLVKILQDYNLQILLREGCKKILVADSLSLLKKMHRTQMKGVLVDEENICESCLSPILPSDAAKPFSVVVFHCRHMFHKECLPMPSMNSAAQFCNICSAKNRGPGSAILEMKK
inactive: [1] -0.134 | [2] 0.034 | [3] -0.012 | [4] -0.039 | [5] -0.094 | [6] -0.03 | [7] 0 | [8] 0.013 | [9] -0.084 | [10] 0.08 | [11] -0.006 | [12] -0.163 | [14] -0.163 | [15] 0.083 | [16] 0.072 | [17] 0.082 | [18] -0.006 | [19] -0.046 | [20] -0.056
active: [13] -0.267

TRIP10 (UniProt Q15642)
inactive: [1] -0.042 | [2] 0.05 | [3] 0.098 | [4] -0.017 | [5] -0.06 | [6] -0.021 | [7] 0.045 | [8] 0.024 | [9] -0.01 | [10] 0.048 | [11] -0.003 | [12] -0.055 | [13] -0.129 | [14] -0.011 | [15] 0.019 | [16] -0.063 | [17] 0 | [18] 0.046 | [19] -0.207 | [20] -0.014

TRIM28 (UniProt Q13263)
inactive: [1] 0.005 | [2] 0.011 | [3] -0.013 | [4] -0.035 | [5] -0.014 | [6] 0.013 | [7] -0.02 | [8] 0.004 | [9] -0.035 | [10] 0.009 | [11] -0.006 | [12] -0.008 | [13] -0.038 | [14] -0.007 | [15] 0.038 | [16] 0.032 | [17] 0.036 | [18] 0.036 | [19] -0.048 | [20] -0.009

VPS35L (UniProt Q7Z3J2)
inactive: [1] 0.006 | [2] -0.008 | [3] -0.201 | [4] 0.101 | [5] -0.056 | [6] -0.123 | [7] -0.152 | [8] 0.009 | [9] -0.002 | [10] 0.02 | [11] -0.038 | [12] 0.004 | [13] -0.137 | [14] -0.012 | [15] 0.006 | [16] -0.039 | [17] 0.08 | [18] 0.111 | [19] -0.006 | [20] -0.062

WASHC2C, A0A096LPC5
Sequence of WASHC2C, A0A096LPC5 (A0A096LPC5 whole entry, looked up): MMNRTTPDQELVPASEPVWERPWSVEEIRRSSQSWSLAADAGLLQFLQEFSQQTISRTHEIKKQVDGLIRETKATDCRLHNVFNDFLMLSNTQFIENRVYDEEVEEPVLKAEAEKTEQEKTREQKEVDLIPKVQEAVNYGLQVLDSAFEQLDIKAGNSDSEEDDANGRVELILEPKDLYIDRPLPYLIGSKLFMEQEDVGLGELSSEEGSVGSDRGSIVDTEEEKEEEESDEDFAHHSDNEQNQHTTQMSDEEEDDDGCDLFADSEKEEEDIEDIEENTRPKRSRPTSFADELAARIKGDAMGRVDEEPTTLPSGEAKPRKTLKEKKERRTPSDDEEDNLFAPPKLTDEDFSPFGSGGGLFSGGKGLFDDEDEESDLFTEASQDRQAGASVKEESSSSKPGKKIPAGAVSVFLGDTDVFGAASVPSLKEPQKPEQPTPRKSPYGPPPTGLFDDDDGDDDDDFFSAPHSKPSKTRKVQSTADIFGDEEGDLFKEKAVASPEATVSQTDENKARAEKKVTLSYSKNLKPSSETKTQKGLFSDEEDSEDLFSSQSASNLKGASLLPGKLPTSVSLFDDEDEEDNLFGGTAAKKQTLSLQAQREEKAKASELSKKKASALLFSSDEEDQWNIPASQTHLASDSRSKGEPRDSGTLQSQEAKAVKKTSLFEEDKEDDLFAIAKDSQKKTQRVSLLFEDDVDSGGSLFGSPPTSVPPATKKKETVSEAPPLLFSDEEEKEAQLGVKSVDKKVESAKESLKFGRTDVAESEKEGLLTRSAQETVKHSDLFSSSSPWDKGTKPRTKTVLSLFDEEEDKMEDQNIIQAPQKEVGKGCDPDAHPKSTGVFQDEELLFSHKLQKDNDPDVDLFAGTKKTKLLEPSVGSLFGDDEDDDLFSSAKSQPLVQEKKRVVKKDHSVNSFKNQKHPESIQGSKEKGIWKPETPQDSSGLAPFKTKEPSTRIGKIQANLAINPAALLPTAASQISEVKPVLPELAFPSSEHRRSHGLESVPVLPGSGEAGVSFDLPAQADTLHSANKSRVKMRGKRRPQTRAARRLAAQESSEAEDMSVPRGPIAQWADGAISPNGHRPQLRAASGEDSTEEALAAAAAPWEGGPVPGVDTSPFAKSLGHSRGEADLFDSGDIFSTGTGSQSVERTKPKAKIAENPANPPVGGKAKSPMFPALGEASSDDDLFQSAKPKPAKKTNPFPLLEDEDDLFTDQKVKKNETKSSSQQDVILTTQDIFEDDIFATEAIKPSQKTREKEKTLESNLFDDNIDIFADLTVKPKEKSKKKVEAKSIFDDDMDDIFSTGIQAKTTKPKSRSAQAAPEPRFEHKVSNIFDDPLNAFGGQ
inactive: [1] -0.144 | [2] -0.335 | [3] 0.093 | [4] -0.101 | [5] 0.13 | [6] -0.003 | [7] -0.016 | [8] -0.082 | [9] 0.283 | [10] 0.123 | [11] -0.084 | [12] -0.208 | [13] -0.06 | [14] -0.058 | [15] -0.015 | [16] -0.209 | [17] -0.113 | [18] 0.361 | [19] 0.001 | [20] -0.151

WDHD1 (UniProt O75717)
inactive: [1] -0.009 | [2] 0.008 | [3] -0.005 | [4] -0.12 | [5] -0.076 | [6] -0.021 | [7] 0.03 | [8] 0.022 | [9] -0.041 | [10] 0.067 | [11] -0.037 | [12] -0.054 | [13] -0.156 | [14] -0.106 | [15] 0.09 | [16] 0.119 | [17] 0.176 | [18] 0.025 | [19] -0.107 | [20] -0.001

TMEM9 (UniProt Q9P0T7)
Sequence of UniProt Q9P0T7 (Q9P0T7 whole entry, looked up): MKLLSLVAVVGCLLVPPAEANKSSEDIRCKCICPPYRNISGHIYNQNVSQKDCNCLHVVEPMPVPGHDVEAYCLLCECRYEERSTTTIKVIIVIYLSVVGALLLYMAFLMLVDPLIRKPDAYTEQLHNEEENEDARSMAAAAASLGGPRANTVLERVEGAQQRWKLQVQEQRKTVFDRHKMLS
inactive: [1] 0.028 | [2] -0.048 | [3] -0.017 | [4] -0.022 | [5] -0.087 | [6] -0.037 | [7] 0.057 | [8] -0.007 | [9] -0.068 | [10] 0.025 | [11] -0.008 | [12] 0.047 | [13] -0.113 | [14] 0.063 | [15] -0.026 | [16] -0.053 | [17] 0.1 | [18] -0.044 | [19] -0.031 | [20] 0.065

VRK2 (UniProt Q86Y07)
active: [4] 0.414
inactive: [1] 0.033 | [2] 0.081 | [3] -0.062 | [5] 0.011 | [6] 0.033 | [7] 0.129 | [8] -0.066 | [9] -0.057 | [10] 0.006 | [11] 0.023 | [12] 0.04 | [13] -0.111 | [14] -0.025 | [15] 0.032 | [16] 0.02 | [17] 0.008 | [18] 0 | [19] 0.06 | [20] 0.001

TPR (UniProt P12270)
inactive: [1] -0.011 | [2] -0.004 | [3] 0.056 | [4] 0.04 | [5] 0.158 | [6] 0.047 | [7] -0.184 | [8] -0.017 | [9] 0.002 | [10] 0.089 | [11] 0.09 | [12] -0.039 | [13] 0.06 | [14] -0.032 | [15] -0.019 | [16] -0.084 | [17] 0.008 | [19] 0.085 | [20] 0.005
active: [18] 0.3

TYW1 (UniProt Q9NV66)
inactive: [1] -0.003 | [2] 0.033 | [3] -0.107 | [4] -0.005 | [5] 0.015 | [6] 0.04 | [7] -0.001 | [8] -0.085 | [9] -0.041 | [10] -0.075 | [11] -0.022 | [12] 0.05 | [13] 0.004 | [14] 0.013 | [15] 0.028 | [16] -0.056 | [17] 0.053 | [18] 0.039 | [19] -0.141 | [20] -0.007

VDAC1 (UniProt P21796)
inactive: [1] -0.039 | [2] -0.037 | [3] 0.006 | [4] 0.025 | [5] 0.035 | [6] -0.005 | [7] 0.02 | [8] 0.008 | [9] 0.017 | [10] 0.02 | [11] 0.025 | [12] 0 | [13] 0.008 | [14] 0.019 | [15] -0.002 | [16] -0.044 | [17] 0.039 | [18] -0.015 | [19] -0.019 | [20] -0.009

XRCC5 (UniProt P13010)
Sequence of UniProt P13010 (P13010 whole entry, looked up): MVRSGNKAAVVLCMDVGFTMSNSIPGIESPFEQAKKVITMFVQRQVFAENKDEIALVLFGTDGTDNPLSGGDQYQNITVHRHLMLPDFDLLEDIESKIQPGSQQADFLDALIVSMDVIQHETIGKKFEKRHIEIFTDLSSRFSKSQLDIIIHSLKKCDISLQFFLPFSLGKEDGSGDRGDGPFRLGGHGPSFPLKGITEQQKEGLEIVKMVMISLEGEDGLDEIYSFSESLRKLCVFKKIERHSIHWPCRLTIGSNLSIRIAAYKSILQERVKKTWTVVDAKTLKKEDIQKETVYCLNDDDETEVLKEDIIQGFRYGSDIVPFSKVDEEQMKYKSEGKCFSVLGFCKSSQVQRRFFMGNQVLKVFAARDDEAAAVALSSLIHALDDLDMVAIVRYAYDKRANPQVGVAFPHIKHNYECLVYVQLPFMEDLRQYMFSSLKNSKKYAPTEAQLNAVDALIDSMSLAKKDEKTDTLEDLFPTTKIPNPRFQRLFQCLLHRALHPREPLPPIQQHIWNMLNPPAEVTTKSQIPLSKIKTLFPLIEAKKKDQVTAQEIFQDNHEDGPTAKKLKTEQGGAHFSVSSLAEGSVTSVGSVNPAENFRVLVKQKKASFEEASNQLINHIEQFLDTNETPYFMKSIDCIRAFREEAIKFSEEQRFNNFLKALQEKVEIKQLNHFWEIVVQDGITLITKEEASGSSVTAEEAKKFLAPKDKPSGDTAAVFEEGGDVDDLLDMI
inactive: [1] 0.083 | [2] 0.07 | [3] -0.12 | [4] -0.405 | [5] -0.118 | [6] -0.243 | [7] 0.105 | [8] 0.123 | [9] -0.082 | [10] -0.014 | [11] -0.024 | [12] -0.172 | [13] -0.122 | [14] -0.058 | [15] 0.155 | [16] 0.151 | [17] 0.163 | [18] 0.019 | [19] -0.096 | [20] -0.041

TMEM177 (UniProt Q53S58)
inactive: [1] -0.123 | [2] 0.054 | [3] -0.001 | [4] -0.005 | [5] -0.045 | [6] 0.023 | [7] -0.019 | [8] 0.016 | [9] 0.004 | [10] 0.026 | [11] -0.014 | [12] -0.008 | [13] -0.043 | [15] -0.021 | [16] -0.048 | [17] 0.068 | [18] -0.019 | [19] 0.048 | [20] -0.042
active: [14] 0.347

TMEM161B (UniProt Q8NDZ6)
active: [5] -0.273
inactive: [1] -0.01 | [2] 0.073 | [3] -0.148 | [4] -0.018 | [6] -0.046 | [7] -0.08 | [8] 0.103 | [9] -0.043 | [10] 0.036 | [11] -0.056 | [12] 0.029 | [13] -0.017 | [14] -0.073 | [15] 0.041 | [16] 0.097 | [17] 0.036 | [18] -0.011 | [19] 0.003 | [20] -0.03
